# In PubChem BioAssay AID1159580 (chemical genetic matrix, 2015):
# Where “and” joins values, the source holds several entries; their conditions need not be identical. Equal entries are not always repeated. Out of some 5,500 compounds screened, about 2,000 (36%) were called active. Roughly 18% stayed inconclusive and do not appear here. The list shows a part of the results. Unmarked numbers belong to inactive results. Rule as the data show it: active = normalized growth mostly below about 0.91 (no sharp cut-off); inconclusive = no clear call, values can overlap the other calls; inactive = mostly above about 0.92.
# Assay: chemical genetic growth profiling, strain panel (AID 1159580);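 also: tested at 20 µM; growth read once vehicle control cultures reached saturation at 30 °C; 1 = growth at the plate median or of vehicle wells; lower values mean less growth of the strain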
# Conditions: growth OD
compound,measurement,setting,value
CC(CN1c2ccccc2Sc2ccccc21)N(C)C (configuration not stated),normalized growth,"S. cerevisiae deletion strains, locus YKL009W, strain mrt4, stronger effect = lower value",0.924
same,normalized growth,"S. cerevisiae deletion strains, locus YKL068W, stronger effect = lower value",0.982
same,normalized growth,"S. cerevisiae deletion strains, locus YKL085W, strain MDH1 (second series), stronger effect = lower value",0.965
same,normalized growth,"S. cerevisiae deletion strains, locus YKL085W, strain MDH1, stronger effect = lower value",0.965
same,normalized growth,"S. cerevisiae deletion strains, locus YKL160W, strain elf1, stronger effect = lower value",0.913
same,normalized growth,"S. cerevisiae deletion strains, locus YKL190W, strain CNB1, stronger effect = lower value",0.995
same,normalized growth,"S. cerevisiae deletion strains, locus YKR001C, strain vps1, stronger effect = lower value",0.968
same,normalized growth,"S. cerevisiae deletion strains, locus YKR026C, strain gcn3, stronger effect = lower value",0.972
same,normalized growth,"S. cerevisiae deletion strains, locus YKR091W, strain srl3, stronger effect = lower value",0.983
same,normalized growth,"S. cerevisiae deletion strains, locus YLL001W, strain dnm1, stronger effect = lower value",0.879 (active)
same,normalized growth,"S. cerevisiae deletion strains, locus YLL026W, stronger effect = lower value",0.943
same,normalized growth,"S. cerevisiae deletion strains, locus YLL041C, strain sdh2, stronger effect = lower value",0.982
same,normalized growth,"S. cerevisiae deletion strains, locus YLR027C, strain aat2, stronger effect = lower value",0.932
same,normalized growth,"S. cerevisiae deletion strains, locus YLR039C, strain RIC1, stronger effect = lower value",1.23
same,normalized growth,"S. cerevisiae deletion strains, locus YLR058C, strain SHM2, stronger effect = lower value",0.957
same,normalized growth,"S. cerevisiae deletion strains, locus YLR102C, strain apc9, stronger effect = lower value",0.981
same,normalized growth,"S. cerevisiae deletion strains, locus YLR113W, strain HOG1, stronger effect = lower value",1.03
same,normalized growth,"S. cerevisiae deletion strains, locus YLR221C, strain rsa3, stronger effect = lower value",0.969
same,normalized growth,"S. cerevisiae deletion strains, locus YLR258W, strain gsy2, stronger effect = lower value",0.974
same,normalized growth,"S. cerevisiae deletion strains, locus YLR262C, strain YPT6 (second series), stronger effect = lower value",1.07
same,normalized growth,"S. cerevisiae deletion strains, locus YLR262C, strain YPT6, stronger effect = lower value",1.34
same,normalized growth,"S. cerevisiae deletion strains, locus YLR268W, strain sec22, stronger effect = lower value",0.947
same,normalized growth,"S. cerevisiae deletion strains, locus YLR320W, strain mms22, stronger effect = lower value",0.944
same,normalized growth,"S. cerevisiae deletion strains, locus YLR330W, strain CHS5, stronger effect = lower value",0.993
same,normalized growth,"S. cerevisiae deletion strains, locus YLR342W, strain FKS1 (second series), stronger effect = lower value",0.928
same,normalized growth,"S. cerevisiae deletion strains, locus YLR342W, strain FKS1, stronger effect = lower value",0.844 (active)
same,normalized growth,"S. cerevisiae deletion strains, locus YLR357W, strain rsc2, stronger effect = lower value",0.99
same,normalized growth,"S. cerevisiae deletion strains, locus YLR370C, strain arc18, stronger effect = lower value",0.938
same,normalized growth,"S. cerevisiae deletion strains, locus YLR371W, strain rom2, stronger effect = lower value",0.962
same,normalized growth,"S. cerevisiae deletion strains, locus YLR384C, strain iki3, stronger effect = lower value",0.968
same,normalized growth,"S. cerevisiae deletion strains, locus YLR418C, strain cdc73, stronger effect = lower value",0.955
same,normalized growth,"S. cerevisiae deletion strains, locus YML016C, strain PPZ1, stronger effect = lower value",0.985
same,normalized growth,"S. cerevisiae deletion strains, locus YML032C, strain rad52, stronger effect = lower value",0.908
same,normalized growth,"S. cerevisiae deletion strains, locus YML120C, strain ndi1, stronger effect = lower value",0.921
same,normalized growth,"S. cerevisiae deletion strains, locus YML124C, strain tub3, stronger effect = lower value",0.983
same,normalized growth,"S. cerevisiae deletion strains, locus YMR058W, strain fet3, stronger effect = lower value",0.94
same,normalized growth,"S. cerevisiae deletion strains, locus YMR078C, strain ctf18, stronger effect = lower value",0.98
same,normalized growth,"S. cerevisiae deletion strains, locus YMR125W, strain sto1, stronger effect = lower value",0.988
same,normalized growth,"S. cerevisiae deletion strains, locus YMR129W, stronger effect = lower value",0.97
same,normalized growth,"S. cerevisiae deletion strains, locus YMR205C, strain PFK2, stronger effect = lower value",0.968
same,normalized growth,"S. cerevisiae deletion strains, locus YMR223W, strain ubp8, stronger effect = lower value",0.992
same,normalized growth,"S. cerevisiae deletion strains, locus YMR231W, strain pep5, stronger effect = lower value",0.983
same,normalized growth,"S. cerevisiae deletion strains, locus YMR263W, strain SAP30, stronger effect = lower value",0.999
same,normalized growth,"S. cerevisiae deletion strains, locus YMR307W, strain GAS1, stronger effect = lower value",1.12
same,normalized growth,"S. cerevisiae deletion strains, locus YNL067W, strain RPL9B, stronger effect = lower value",0.924
same,normalized growth,"S. cerevisiae deletion strains, locus YNL071W, strain lat1, stronger effect = lower value",0.969
same,normalized growth,"S. cerevisiae deletion strains, locus YNL128W, strain TEP1, stronger effect = lower value",1.02
same,normalized growth,"S. cerevisiae deletion strains, locus YNL175C, strain NOP13, stronger effect = lower value",1.01
same,normalized growth,"S. cerevisiae deletion strains, locus YNL183C, strain NPR1, stronger effect = lower value",0.964
same,normalized growth,"S. cerevisiae deletion strains, locus YNL197C, strain WHI3, stronger effect = lower value",1.01
same,normalized growth,"S. cerevisiae deletion strains, locus YNL209W, strain ssb2, stronger effect = lower value",0.962
same,normalized growth,"S. cerevisiae deletion strains, locus YNL224C, strain SQS1, stronger effect = lower value",1.01
same,normalized growth,"S. cerevisiae deletion strains, locus YNL233W, strain BNI4, stronger effect = lower value",0.925
same,normalized growth,"S. cerevisiae deletion strains, locus YNL248C, strain rpa49, stronger effect = lower value",0.971
same,normalized growth,"S. cerevisiae deletion strains, locus YNL250W, strain rad50, stronger effect = lower value",0.958
same,normalized growth,"S. cerevisiae deletion strains, locus YNL271C, strain bni1, stronger effect = lower value",0.973
same,normalized growth,"S. cerevisiae deletion strains, locus YNL298W, strain CLA4, stronger effect = lower value",0.978
same,normalized growth,"S. cerevisiae deletion strains, locus YNL307C, strain MCK1, stronger effect = lower value",0.958
same,normalized growth,"S. cerevisiae deletion strains, locus YNL322C, strain KRE1 (second series), stronger effect = lower value",0.976
same,normalized growth,"S. cerevisiae deletion strains, locus YNR049C, strain mso1, stronger effect = lower value",0.977
same,normalized growth,"S. cerevisiae deletion strains, locus YNR052C, strain pop2, stronger effect = lower value",0.976
same,normalized growth,"S. cerevisiae deletion strains, locus YOL006C, strain TOP1, stronger effect = lower value",0.79
same,normalized growth,"S. cerevisiae deletion strains, locus YOL012C, strain htz1",1.06
same,normalized growth,"S. cerevisiae deletion strains, locus YOL147C, strain pex11, stronger effect = lower value",0.976
same,normalized growth,"S. cerevisiae deletion strains, locus YOR001W, strain rrp6, stronger effect = lower value",0.889 (active)
same,normalized growth,"S. cerevisiae deletion strains, locus YOR061W, strain CKA2, stronger effect = lower value",0.955
same,normalized growth,"S. cerevisiae deletion strains, locus YOR069W, strain VPS5, stronger effect = lower value",0.986
same,normalized growth,"S. cerevisiae deletion strains, locus YOR070C, strain gyp1, stronger effect = lower value",0.965
same,normalized growth,"S. cerevisiae deletion strains, locus YOR080W, strain dia2, stronger effect = lower value",0.963
same,normalized growth,"S. cerevisiae deletion strains, locus YOR083W, strain WHI5 (second series), stronger effect = lower value",1.02
same,normalized growth,"S. cerevisiae deletion strains, locus YOR083W, strain WHI5, stronger effect = lower value",0.898
same,normalized growth,"S. cerevisiae deletion strains, locus YOR106W, strain vam3, stronger effect = lower value",0.884
same,normalized growth,"S. cerevisiae deletion strains, locus YOR136W, strain idh2, stronger effect = lower value",0.968
same,normalized growth,"S. cerevisiae deletion strains, locus YOR144C, strain elg1, stronger effect = lower value",0.989
same,normalized growth,"S. cerevisiae deletion strains, locus YOR184W, strain ser1, stronger effect = lower value",1.01
same,normalized growth,"S. cerevisiae deletion strains, locus YOR231W, strain MKK1, stronger effect = lower value",1.01
same,normalized growth,"S. cerevisiae deletion strains, locus YOR265W, strain rbl2, stronger effect = lower value",0.955
same,normalized growth,"S. cerevisiae deletion strains, locus YOR270C, strain vph1, stronger effect = lower value",0.998
same,normalized growth,"S. cerevisiae deletion strains, locus YOR290C, strain snf2, stronger effect = lower value",0.96
same,normalized growth,"S. cerevisiae deletion strains, locus YOR316C, strain cot1, stronger effect = lower value",0.97
same,normalized growth,"S. cerevisiae deletion strains, locus YPL051W, strain arl3, stronger effect = lower value",0.863 (active)
same,normalized growth,"S. cerevisiae deletion strains, locus YPL078C, strain atp4, stronger effect = lower value",0.838 (active)
same,normalized growth,"S. cerevisiae deletion strains, locus YPL106C, strain sse1, stronger effect = lower value",0.929
same,normalized growth,"S. cerevisiae deletion strains, locus YPL240C, strain hsp82, stronger effect = lower value",0.965
same,normalized growth,"S. cerevisiae deletion strains, locus YPL241C, strain CIN2, stronger effect = lower value",0.989 and 0.995
same,normalized growth,"S. cerevisiae deletion strains, locus YPL256C, strain CLN2, stronger effect = lower value",1.07
same,normalized growth,"S. cerevisiae deletion strains, locus YPR119W, strain clb2, stronger effect = lower value",0.971
same,normalized growth,"S. cerevisiae deletion strains, locus YPR141C, strain kar3, stronger effect = lower value",0.976
same,normalized growth,"S. cerevisiae deletion strains, locus YPR163C, strain tif3, stronger effect = lower value",0.928
same,normalized growth,"S. cerevisiae deletion strains, locus YPR167C, strain met16, stronger effect = lower value",0.97
same,normalized growth,"S. cerevisiae deletion strains, strain wtn01, stronger effect = lower value",0.957
same,normalized growth,"S. cerevisiae strains, strain wild type, stronger effect = lower value",0.975
